According to PubChem BioAssay:
Active and inactive are the calls of the source. Unless noted, how the calls were made is not given here.

Key:
[1] = HepG2 liver cancer cell viability effects, profiling panel, resazurin fluorescence, 24 h, PK04 Diversity Set (AID 1172); conditions: higher = more signal; further: test concentration not given here
[2] = basal S. cerevisiae growth modulation, no modifier, primary screen, OD600, strain BY4716, 24 h, basal condition (AID 1173); conditions: OD600, 24 h, higher = more signal, called active from +8 up or from −8 down
[3] = MM1S myeloma cell viability, profiling panel, resazurin fluorescence, basal, 24 h, PK04 Diversity Set (AID 1174); conditions: higher = more signal, called active from +8 up or from −8 down;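 further: MM1S multiple myeloma cell line; test concentration not given here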
[4] = target: Dihydroorotate dehydrogenase (quinone), mitochondrial (Plasmodium falciparum (isolate 3D7)) (UniProt Q08210); assay: PfDHODH enzyme inhibitors, primary screen, biochemical, C-terminal His tag, absorbance 600 nm (AID 1175); conditions: DCIP absorbance 600 nm, higher = more signal, called active from +8 up or from −8 down;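 further: recombinant parasite enzyme with a five histidine tag at its C terminus; test concentration not given here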
[5] = P. aeruginosa biofilm formation inhibitors, primary screen, strain PAO1, LB-PBS medium, absorbance 600 nm (AID 1176); further: test concentration not given here; conditions: P. aeruginosa PAO1 growth/biofilm, A600, 12 h; higher = more signal
[6] = S. cerevisiae RM11-1a growth modifiers, primary screen, strain RM11-1a, OD600, basal, 24 h (AID 1177); conditions: OD600, 24 h, higher = more signal, called active from +8 up or from −8 down;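 further: cultures grown under basal conditions with no added stressor; test concentration not given here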
[7] = E. coli acrAB mutant growth effects, primary screen, E. coli filamentation inducers, strain DRC39, OD650, 24 h (AID 1178); conditions: higher = more signal, called active from +8 up or from −8 down;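 further: growth measured as culture turbidity by optical density at 650 nm; test concentration not given here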
[8] = E. coli acrAB mutant growth effects, primary screen, E. coli filamentation inducers, strain DRC39, OD650, 48 h (AID 1179);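 further: screen aims at cell division blockers that make cells filament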; conditions: E. coli DRC39 delta-acrAB growth, higher = more signal, called active from +8 up or from −8 down
[9] = RPMI8226 myeloma cell viability, profiling panel, resazurin fluorescence, basal, 24 h, PK04 Diversity Set (AID 1180); conditions: higher = more signal;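 further: RPMI8826 multiple myeloma cell line at 5000 cells per well; test concentration not given here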
[10] = target: E3 ubiquitin-protein ligase XIAP (Homo sapiens) (UniProt P98170); assay: XIAP binders, primary screen, biophysical, small-molecule microarray, fluorescence 635 nm (AID 1181); conditions: small-molecule microarray binding, higher = more signal;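 further: score merges 667 nm emission and signal to noise over triplicate slides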
Chain of E3 ubiquitin-protein ligase XIAP (Homo sapiens) (P98170 whole entry, looked up): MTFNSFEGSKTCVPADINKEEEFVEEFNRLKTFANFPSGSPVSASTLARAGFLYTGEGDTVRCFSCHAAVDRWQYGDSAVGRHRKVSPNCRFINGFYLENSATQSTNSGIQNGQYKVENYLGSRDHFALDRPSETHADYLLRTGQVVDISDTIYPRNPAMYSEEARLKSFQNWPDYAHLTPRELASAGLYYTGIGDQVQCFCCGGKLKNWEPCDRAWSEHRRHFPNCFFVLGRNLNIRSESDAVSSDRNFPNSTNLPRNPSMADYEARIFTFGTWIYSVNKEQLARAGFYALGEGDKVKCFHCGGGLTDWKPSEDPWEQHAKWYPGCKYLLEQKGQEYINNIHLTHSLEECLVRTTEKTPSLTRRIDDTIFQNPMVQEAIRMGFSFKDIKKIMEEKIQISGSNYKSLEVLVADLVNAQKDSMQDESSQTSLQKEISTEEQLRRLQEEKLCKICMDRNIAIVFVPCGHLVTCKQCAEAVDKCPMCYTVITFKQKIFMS

Chain of Dihydroorotate dehydrogenase (quinone), mitochondrial (Plasmodium falciparum (isolate 3D7)) (Q08210 whole entry, looked up): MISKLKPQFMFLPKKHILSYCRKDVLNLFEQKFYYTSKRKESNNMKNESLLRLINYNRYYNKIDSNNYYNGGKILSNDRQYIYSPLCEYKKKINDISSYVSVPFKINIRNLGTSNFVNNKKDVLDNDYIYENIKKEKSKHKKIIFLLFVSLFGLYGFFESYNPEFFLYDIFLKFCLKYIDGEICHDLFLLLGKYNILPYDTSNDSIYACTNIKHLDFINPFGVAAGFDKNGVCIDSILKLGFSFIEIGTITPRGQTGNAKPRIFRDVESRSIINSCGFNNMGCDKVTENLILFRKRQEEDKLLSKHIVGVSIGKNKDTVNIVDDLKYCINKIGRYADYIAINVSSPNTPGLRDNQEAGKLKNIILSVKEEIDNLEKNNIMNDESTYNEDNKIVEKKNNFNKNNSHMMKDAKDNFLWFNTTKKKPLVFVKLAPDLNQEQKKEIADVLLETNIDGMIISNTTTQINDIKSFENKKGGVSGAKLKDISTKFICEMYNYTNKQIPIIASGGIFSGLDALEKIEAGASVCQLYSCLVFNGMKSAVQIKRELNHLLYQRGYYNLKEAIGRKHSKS

Row | Compound | z-score [1] | z-score [2] | z-score [3] | composite z-score [4] | z-score [5] | z-score [6] | z-score [7] | z-score [8] | z-score [9] | composite z-score [10]
1 | COCCOC(=O)N1C(=O)[C@@]2(c3cc(C#CC4(O)CCCCCC4)ccc31)[C@H](c1ccccc1OCCO)N1[C@H](c3ccccc3)[C@H](c3ccccc3)OC(=O)[C@H]1[C@@H]2C(=O)N1CCCCCCC1 | -0.0209 | 2.15 (inactive) | -0.303 (inactive) | 0.0767 (inactive) | 2.05 (inactive) | 2.76 (inactive) | -0.225 (inactive) | 0.003 (inactive) | -0.444 | 0.0483
2 | C#CCN=C(N)N | -0.0276 | -0.639 (inactive) | 0.111 (inactive) | -0.377 (inactive) | 0.845 (inactive) | -0.491 (inactive) | -0.383 (inactive) | -0.079 (inactive) | 0.0428 | 0.155
3 | [N-]=[N+]=NCc1ccccc1C[C@@]1(C(=O)O)N=C(c2ccc(OCCCO)cc2)O[C@@H]1c1ccccc1CN=[N+]=[N-] | 1.86 | -4 (inactive) | 0.781 (inactive) | -1.62 (inactive) | -0.608 (inactive) | -0.916 (inactive) | 0.274 (inactive) | 0.697 (inactive) | 1.03 | 0.209
4 | COC(=O)[C@H](Cc1ccc(O)cc1)N1CC2=CCCC=C[C@@H]2[C@H]1[C@H](O)Cc1ccccc1 | 0.969 | -2.95 (inactive) | 0.658 (inactive) | -0.574 (inactive) | 0.106 (inactive) | -0.889 (inactive) | 1.34 (inactive) | 1.34 (inactive) | 0.601 | -0.219
5 | CCOC(=O)C[C@H]1[C@H](OC(=O)c2ccc(-c3ccccc3)cc2)[C@@H](NC(=O)CC(C)C)c2cc(OCCCO)ccc2N1C(=O)Cc1ccc(OC)cc1 | -0.378 | 0.605 (inactive) | -0.38 (inactive) | 0.423 (inactive) | 0.35 (inactive) | -0.154 (inactive) | -0.181 (inactive) | -0.12 (inactive) | -0.306 | -0.274
6 | COc1ccc(NC(=O)O[C@H]2[C@H](OC(=O)Nc3ccc4c(c3)OCO4)[C@H](OC(=O)Nc3ccc4c(c3)OCO4)[C@@H](OC)O[C@@H]2CO)cc1 | -0.637 | 1.41 (inactive) | -0.366 (inactive) | 0.229 (inactive) | 0.826 (inactive) | 1.88 (inactive) | 0.677 (inactive) | 0.18 (inactive) | -0.686 | 0.52
7 | O=C1O[C@H](c2ccccc2)[C@H](c2ccccc2)N2[C@H]1[C@@H](C(=O)N1CCN(c3ncccn3)CC1)[C@]1(C(=O)Nc3ccccc31)[C@H]2c1ccc(O)cc1 | -0.291 | 0.688 (inactive) | -0.73 (inactive) | 0.447 (inactive) | 0.641 (inactive) | 2.29 (inactive) | 0.179 (inactive) | 0.481 (inactive) | -1.2 | -0.13
8 | COC(=O)Cn1c(C(=O)N(C)C)cc2c1C[C@H]1CN(C(=O)c3ccccc3)[C@@](Cc3ccc(OC)cc3)(C(=O)OC)[C@@H]21 | -0.708 | 1.15 (inactive) | -0.667 (inactive) | 0.072 (inactive) | -0.0424 (inactive) | 0.555 (inactive) | -0.552 (inactive) | -0.263 (inactive) | -0.876 | -0.158
9 | COC(=O)[C@@]1(Cc2ccc(OC)cc2)[C@H]2c3cc(C(=O)N(C)C)n(Cc4ccsc4Br)c3C[C@H]2CN1C(=O)c1ccccc1 | -0.0214 | 1.52 (inactive) | -0.807 (inactive) | 0.184 (inactive) | 0.0539 (inactive) | 1.89 (inactive) | -0.656 (inactive) | -0.377 (inactive) | -0.907 | 0.452
10 | CCCCCCCCCCC(O)C1C=CC2C(=O)N(C)C(=O)C2N1N1CCCCC1 (stereo not given) | -1.36 | 0.447 (inactive) | -1.35 (inactive) | 1.24 (inactive) | 0.944 (inactive) | 1.53 (inactive) | -0.619 (inactive) | -0.373 (inactive) | -1.18 | 0.0264
11 | CCCCC(=C=CC[C@@H](O)c1cccc(OCCO)c1)CCO | 0.695 | -1.26 (inactive) | -0.0452 (inactive) | -0.376 (inactive) | 0.424 (inactive) | 0.549 (inactive) | 1.14 (inactive) | 0.839 (inactive) | 1.37 | -0.0853
12 | CO[C@H]1O[C@H](CO)[C@@H](OC(=O)Nc2ccccc2)[C@@H]2OC(=O)[C@H](Cc3ccccc3)C/C=C/C[C@@H](Cc3ccccc3)C(=O)O[C@@H]12 | -1.41 | 0.411 (inactive) | -3.52 (inactive) | -1.69 (inactive) | 0.385 (inactive) | 0.887 (inactive) | 1.04 (inactive) | 1.99 (inactive) | -2.26 | 0.288
13 | O=C1OCCC/C=C\[C@H]2OC34C=CCN(Cc5ccccc5)C(=O)[C@H]3N(CCCCCO)C(=O)[C@@H]4C12 (stereo not given in full) | 0.804 | -1.08 (inactive) | 1.24 (inactive) | -0.279 (inactive) | -0.099 (inactive) | -0.581 (inactive) | 0.691 (inactive) | 0.775 (inactive) | 1.16 | -0.157
14 | Cc1c(-c2ccc(-c3ccc(Cl)c(Cl)c3)o2)nc(-c2ccccc2)c2c1CO[Si]2(C(C)C)C(C)C | 0.368 | -0.922 (inactive) | -2 (inactive) | -0.063 (inactive) | 0.82 (inactive) | -0.569 (inactive) | 0.575 (inactive) | 0.462 (inactive) | -0.639 | 0.504
15 | O=C1c2ccccc2[C@@]2(Cc3ccccc3N(Cc3ccccc3)C2=O)[C@H](c2ccc(CO)cc2)N1Cc1ccccc1 | -0.739 | -0.773 (inactive) | -0.851 (inactive) | -2.87 (inactive) | 0.0714 (inactive) | -0.153 (inactive) | -0.0466 (inactive) | -0.0261 (inactive) | -0.982 | -0.0525
16 | CCCCC(O)C1C=CC2C(=O)NC(=O)C2N1Nc1ccccn1 (stereo not given) | -1.32 | 0.932 (inactive) | -1.09 (inactive) | 0.487 (inactive) | 0.695 (inactive) | 0.369 (inactive) | -0.576 (inactive) | -0.529 (inactive) | -1.07 | 0.117
17 | COCCOC(=O)N1C(=O)[C@@]2(c3cc(C#CC4(O)CCCCCC4)ccc31)[C@H](C(=O)N1CCc3cc(OC)c(OC)cc3C1)[C@H]1C(=O)O[C@H](c3ccccc3)[C@H](c3ccccc3)N1[C@@H]2c1ccc(O)cc1 | -0.511 | 0.257 (inactive) | -0.263 (inactive) | 0.7 (inactive) | 1.18 (inactive) | 1.39 (inactive) | -0.282 (inactive) | -0.252 (inactive) | -0.0713 | -0.0703
18 | CCCCC(=C=CC[C@H](O)c1ccc(OCCO)cc1)C[C@H](O)c1ccccn1 | 0.325 | -0.265 (inactive) | 0.747 (inactive) | -2.06 (inactive) | -0.247 (inactive) | 0.387 (inactive) | 1.45 (inactive) | 0.949 (inactive) | 1.76 | -0.142
19 | C=CCC(OC(C)=O)[C@@H]1[C@@H](N(Cc2cc3ccccc3o2)C(=O)c2ccc(-c3ccccc3)cc2)c2cc(OCCCO)ccc2N1C(=O)c1ccc2ccccc2n1 (stereo not given in full) | -0.0694 | 0.848 (inactive) | 0.943 (inactive) | 0.706 (inactive) | 0.35 (inactive) | 0.913 (inactive) | 0.965 (inactive) | 0.553 (inactive) | 0.97 | -0.0818
20 | COC(=O)[C@@]1(Cc2ccccc2)[C@H]2c3cc(C(=O)N4CCCC4)n(Cc4ccc(C(F)(F)F)nc4)c3C[C@H]2CN1C(=O)c1ccccc1 | 0.0826 | 1.18 (inactive) | -0.335 (inactive) | -0.559 (inactive) | -0.374 (inactive) | 0.151 (inactive) | 0.018 (inactive) | -0.815 (inactive) | -0.578 | 0.0558
21 | C[N+](C)(C)CCCC[C@@H]1NC(=O)[C@H]2C[C@@H](C(=O)NCCCCCNC(=O)CS)[C@@H](c3ccc(O)cc3)N2C1=O | -0.532 | -0.905 (inactive) | 0.469 (inactive) | -1.3 (inactive) | 0.82 (inactive) | -2.28 (inactive) | 0.902 (inactive) | 1.33 (inactive) | -0.178 | -0.216
22 | C#CCN(C/C=C/c1ccccc1)[C@H](CO[Si](C)(C)C(C)(C)C)c1ccccc1 | -0.355 | 0.571 (inactive) | -0.668 (inactive) | -0.26 (inactive) | 0.167 (inactive) | 0.244 (inactive) | -1.38 (inactive) | -1.59 (inactive) | -0.764 | -0.295
23 | C[C@H]1NC(=O)C([C@@H](C)OCc2ccccc2)NC(=O)[C@@]23C(=O)N[C@@H](Cc4ccccc4)C2[C@H](C)[C@@]2(C)O[C@H]2C3/C=C/C/C=C\CNC1=O (stereo not given in full) | -0.588 | 0.481 (inactive) | 0.178 (inactive) | 0.369 (inactive) | 0.13 (inactive) | 0.787 (inactive) | 0.979 (inactive) | 0.545 (inactive) | 0.472 | -0.381
24 | CC(C)(C)N1CC=CC23O[C@@H]4/C=C\CCCOC(=O)C4[C@H]2C(=O)N(CCCCCCO)[C@@H]3C1=O (stereo not given in full) | 0.232 | -0.584 (inactive) | 0.702 (inactive) | -1.58 (inactive) | 1.2 (inactive) | -1.13 (inactive) | -0.11 (inactive) | 0.602 (inactive) | 1.06 | -0.0795
25 | CCCCN1CC=CC23O[C@@H]4C=CCOC(=O)[C@@H]4[C@H]2C(=O)N(C(CO)C(C)C)[C@@H]3C1=O (stereo not given in full) | -0.469 | 0.303 (inactive) | -0.908 (inactive) | -0.221 (inactive) | 0.0405 (inactive) | 0.707 (inactive) | -0.781 (inactive) | -0.825 (inactive) | -0.844 | -0.22
